58 compounds from PubChem BioAssay AID588335 (The Scripps Research Institute Molecular Screening Center, 2011) can be followed below.

Screen size: about 360,000 compounds; about 4,500 (1.2%) were called active. What follows is part of a selection rich in actives, with near analogues and random picks from the rest. A number with no mark means an inactive call. No stated cut-off is given here; in the data, active means inhibition above about 30%; inactive means the rest.

The nature of this assay: inhibition of GDH and TPI enzymes – biochemical, absorbance, full deck, artefact control for M. tuberculosis FBA inhibitor project, primary screen (AID 588335).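 Further: 0% = DMSO wells and 100% = wells lacking the enzyme.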 Particulars: GDH-TPI coupled enzyme counterscreen, NADH absorbance; at 4.8 µM; active compounds read high. (A counterscreen serves to expose hits that act by an unwanted route or on another target.)
In general, inhibition refers to the relative decrease from the control value, in per cent. For the compound `C/C(=N\NC(=S)NC1CCCCC1)c1ccc(C)o1`, the inhibition is 12.9%.
For the compound `O=C(Nc1ccc(OC(F)(F)F)cc1)c1ccc2c(c1)no[n+]2[O-]`, the inhibition was 4.41%.
In the case of `CCc1nnc(NC(=O)c2ccco2)s1`, the inhibition is 15.9%.
With `COc1ccc(/C=C/C(=O)Nc2ccc(C34CC5CC(CC(O)(C5)C3)C4)cc2)cc1OC`, the inhibition was 31% (active).
For `CC1(C(=O)Nc2cccc(Oc3ccccc3)c2)CCN1Cc1ccccc1Cl` (stereo not drawn) the value was 11.5%.
For `CCOc1cc2c(Cl)ncnc2c(OCC)c1OCC` the value was 2.46%; for `COc1ccc(CN2CCCCC2C)cc1OC` (stereo not drawn), 7.17%; for `Cc1ccc(/C=N/NC(=O)Cn2nc(C)c(Br)c2C)o1`, 5.47%.
In the case of `COc1ccc(-c2noc(C(C)NS(=O)(=O)c3ccc(NC(C)=O)cc3)n2)cc1` (stereo not drawn), the inhibition was -8.81%.
In the case of `FC(F)(F)c1ccc2c3n(nc2c1)CCN=C3c1ccc(Cl)cc1`, the inhibition is 9.17%.
Under `C[C@@H]1CN([C@H](C)CO)C(=O)c2cc(Br)cnc2O[C@@H]1CN(C)Cc1cncnc1` stands 13.4%.
As for `CCOc1cc(/C=N/NC(=O)c2c(C)nc3ccc(Cl)cn23)ccc1O`, the inhibition is 52.2% (active).
For the compound `O=C(Cn1nnc(-c2ccccc2)n1)N/N=C/c1ccc(-c2ccc(Cl)cc2)o1`, the inhibition was 11.2%.
Take `CC(Oc1cc2oc(=O)c3c(c2cc1Cl)CCCC3)C(=O)NCc1ccncc1` (stereo not drawn): the inhibition was 30.8% (active).
`CCOC(=O)C=Cc1ccc(C(=O)OCC)[nH]1`: the inhibition is 46.3% (active).
Take `COCCN(CCOC)S(=O)(=O)c1ccc(C(=O)Nc2nc3c(s2)CCc2ccccc2-3)cc1`: the inhibition was 9.74%.
`Cc1ccc(S(=O)(=O)N2CCCCC2)cc1C(=O)N1CCN(CCO)CC1`: the inhibition was -15.1%.
With `O=C(COc1ccc2c3c(c(=O)oc2c1)CCCC3)NCC(O)c1ccccc1` (stereo not drawn), the inhibition is 10.6%.
In the case of `Cc1cccc(NC(=O)/C=C/c2ccc3c(c2)OCO3)n1`, the inhibition was 28.3%.
Regarding `CCOc1ccc(NC(=S)NC(=O)/C=C/c2ccc(OC)cc2)c([N+](=O)[O-])c1`, the inhibition is 11.6%.
Take `COc1ccc(/C=C/C(=O)OCC(=O)NC2CCCCCC2)cc1OC`: the inhibition was 27.3%.
Consider `C=CCNC(=O)COc1coc(CN2CCN(Cc3ccccc3)CC2)cc1=O`, for which the inhibition is -4.97%.
For the compound `CCCCC1S/C(=N/N=C/c2cccs2)NC1=O` (stereo not drawn), the inhibition was 23.8%.
In the case of `Cc1cc(C)n(-c2nnc(C)n2NC(=O)c2cccc(Cl)c2)n1`, the inhibition was -3.66%.
Take `O=C1c2ccccc2-c2ccccc2NC1O` (stereo not drawn): the inhibition was -4.42%.
On to `Cc1ccc(S(=O)(=O)Nc2nc(C)cc(N/N=C/c3ccc(O)cc3)n2)cc1`, for which the inhibition was 31.1% (active).
Turning to `Cc1cc(=O)oc(C)c1C(=O)NCCN(C)Cc1ccccc1`, the inhibition was 45.1% (active).
On to `NC(=O)c1nsc(C(=O)N(CCCN2CCOCC2)C(C(=O)NC2CCCCC2)c2ccc(Cl)cc2)c1N` (stereo not drawn), for which the inhibition is 3.02%.
Take `CCc1c(C)nc(N)n2c(SCC(=O)NC3CCCCC3)nnc12`: the inhibition is 0%.
For `CC(=NNC(N)=O)C1CC2CCC1CC2` (stereo not drawn) the value was 4%; for `CC(C)NC(=O)C(c1ccc(F)cc1)N(C(=O)CCC(=O)Nc1ccccn1)c1ccccc1F` (stereo not drawn), 3.77%.
In the case of `OCCNc1nc2ccccc2n1-c1ncnc2sc3c(c12)CCC3`, the inhibition was 7.12%.
On to `COc1ccc(C(=O)N/N=C2\CCS(=O)(=O)c3ccc(F)cc32)cc1OC`, for which the inhibition is 32.9% (active).
Take `C[C@H]1CN([C@@H](C)CO)C(=O)CCCn2cc(nn2)CO[C@@H]1CN(C)S(=O)(=O)c1ccc(-c2ccccc2)cc1`: the inhibition is 5.15%.
On to `CC(=O)c1sc(NC(=O)C2=NN(c3ccccc3)C(=O)CC2)nc1C`, for which the inhibition is 29.1%.
Consider `Cc1ccc(Cl)cc1NC(=S)N(CCN(C)C)Cc1cccs1`, for which the inhibition is -1.86%.
For `O=C(NCCN1CCN(Cc2ccccc2)CC1)c1cc2c(=O)[nH]c3ccccc3c2s1` the value was 24.2%.
Consider `O=C(NC1CCC(O)CC1)c1ccc(S(=O)(=O)NCc2ccco2)cc1` (stereo not drawn), for which the inhibition was 11.2%.
As to `CCCc1ccc(OCc2ccc(C(=O)N/N=C/c3cccc([N+](=O)[O-])c3)o2)c(OC)c1`, the inhibition was 3.73%.
On to `CC(=O)c1ccc(Nc2nc(C(N)c3ccccc3)cs2)cc1` (stereo not drawn), for which the inhibition was 32% (active).
`NS(=O)(=O)c1ccc(NC2=CC(c3ccc(F)cc3)N(c3ccc(S(N)(=O)=O)cc3)C2=O)cc1` (stereo not drawn): the inhibition was 4.35%.
In the case of `O=C(/C=C/c1ccco1)Nc1ccc(Oc2ccccc2)cc1`, the inhibition is 38% (active).
Consider `CCn1cc(/C=C(\NC(=O)c2cc(OC)c(OC)c(OC)c2)C(=O)N2CCN(C)CC2)c2ccccc21`, for which the inhibition is 27.5%.
`CCOC(=O)c1ccccc1NS(=O)(=O)c1c(C)nc2sccn2c1=O`: the inhibition was 15%.
For `CC(C)(C)C1CCC(OC(=O)CCC(=O)Nc2ccccc2)CC1` (stereo not drawn) the value was -9.56%; for `CC1(C)Cc2ccccc2/C(=C/C(=O)c2ccccc2)N1`, 4.27%; for `Cc1ccc(NC(=O)c2ccc(Oc3ncccn3)cc2)cc1`, 11.6%.
As to `CCC(C)(C)c1ccc(OCC(=O)N(C)C)c(C(C)(C)CC)c1`, the inhibition was 1.89%.
For the compound `Cc1ccccc1-n1cc(CNC(=O)CC2C(=O)NCCN2C/C=C/c2ccccc2)cn1` (stereo not drawn), the inhibition was -1.22%.
For `C=C(C)CNC(=S)/N=c1\scc(C)n1CC` the value was 13.2%; for `Cc1ccc(C(=O)Nc2nnc(-c3ccncc3)s2)o1`, 36.5% (active).
`O=C(Nc1ccc(F)c([N+](=O)[O-])c1)C1CCCO1` (stereo not drawn): the inhibition is 7.32%.
For `O=C(Nc1ccc(N2CCOCC2)cc1)c1cccc2c(-c3ccc(F)c(F)c3)coc12`, the inhibition is 1.77%.
For `CCOc1ccc(-n2c(SCC(=O)OC)nc3sc4c(c3c2=O)CCN(C)C4)cc1` the value was 22.9%.
Consider `COc1cc(/C=N/NC(=S)Nc2cccnc2)cc(OC)c1O`, for which the inhibition was 31.5% (active).
For `O=C(NCCCN1CCN(c2ccc(F)cc2)CC1)Nc1ccc([N+](=O)[O-])cc1` the value was 21.2%; for `COc1cccc(CNC(=O)COc2cc(O)c3c(c2)OC(C)(C)CC3=O)c1`, 0%.
`CCOc1cccc2cc(C(=O)OCC(=O)Nc3c(C)cccc3CC)c(=O)oc12`: the inhibition was 11.9%.
